Bioassay records deposited in PubChem by National Center for Advancing Translational Sciences (NCATS).
Shown are actives, neighbours in structure and some others; about 0.44% of the full set was active somewhere.
EPAC1 ag = activates human EPAC1 exchange factor | O95398 | Potency, µM (highest dose often 154 µM), for inactives: at the highest dose activation, hits mostly activators | 360,000 tested, 0.073% active | EPAC1 agonist qHTS, biochemical assay; response scale: 100% = response to 6.5 mM cAMP | AID 720707; note: nearly all actives have a fitted effect of over 60% in size
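Compounds were pinned as a concentration titration into mixtures of EPAC1 (100 nM), BODIPY-GDP-loaded Rap1B (250 nM) and GDP (50 uM). After 5 min at room temperature, fluorescence was followed for 30 min; activity was scaled to 6.5 mM cAMP.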
EPAC2 antagonist = antagonists of human EPAC2. Q8WZA2. EPAC2 GEF exchange of Rap1B-BODIPY-GDP, fluorescence. Potency, µM (top dose mostly 114 µM), inactives show at the highest dose activity, negative = inhibition, most hits filed as inhibitors. 360,000 tested, 0.18% active. AID 720708; note: % is set by controls: 0 for no effect and ±100 for the full control effect; nearly all actives have a fitted effect of over 45% in size
USP1 inh = blocks the human USP1/UAF1 deubiquitinase complex; O94782; recombinant USP1/UAF1, Ub-Rhodamine cleavage fluorescence; Potency, µM (highest dose often 57.1 µM), for inactives: at the top dose activity change, negative = inhibition, most hits filed as inhibitors; 390,000 tested, 0.23% active; AID 743255; note: % is set by controls: 0 for no effect and ±100 for the full control effect; nearly all actives have a fitted effect of over 60% in size
Target sequence (O94782 whole entry, looked up): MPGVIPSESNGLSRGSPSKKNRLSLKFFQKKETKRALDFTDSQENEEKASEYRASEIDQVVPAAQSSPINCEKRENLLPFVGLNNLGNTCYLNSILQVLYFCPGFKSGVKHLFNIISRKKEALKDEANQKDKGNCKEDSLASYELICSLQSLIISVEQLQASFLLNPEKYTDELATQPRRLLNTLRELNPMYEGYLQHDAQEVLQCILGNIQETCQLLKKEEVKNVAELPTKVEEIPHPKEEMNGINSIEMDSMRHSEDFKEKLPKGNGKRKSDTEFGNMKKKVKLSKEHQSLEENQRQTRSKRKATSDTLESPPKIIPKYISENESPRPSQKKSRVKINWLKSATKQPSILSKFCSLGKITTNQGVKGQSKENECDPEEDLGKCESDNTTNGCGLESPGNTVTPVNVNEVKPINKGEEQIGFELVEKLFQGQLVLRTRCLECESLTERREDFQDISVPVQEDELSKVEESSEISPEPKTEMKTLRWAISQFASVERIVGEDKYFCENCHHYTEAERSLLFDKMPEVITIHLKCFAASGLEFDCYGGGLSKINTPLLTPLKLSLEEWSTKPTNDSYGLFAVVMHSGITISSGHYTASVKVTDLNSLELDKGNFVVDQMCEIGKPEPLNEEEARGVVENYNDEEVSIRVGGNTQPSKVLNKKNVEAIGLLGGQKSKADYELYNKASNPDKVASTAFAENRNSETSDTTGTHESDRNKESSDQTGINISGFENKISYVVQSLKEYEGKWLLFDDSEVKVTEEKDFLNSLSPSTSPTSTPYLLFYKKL
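Step one: compound is pinned into 1nM USP1/UAF1 in HEPES pH 7.8 buffer with TCEP. Step two: 15 min room-temperature incubation. Step three: Ub-Rho (150nM final) starts cleavage, tracked by fluorescence over six one-minute reads.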
EPAC2 ag = agonists of human EPAC2 (RAPGEF4); Q8WZA2; EPAC2 activation, biochemical qHTS; response scale: 100% = 6.5 mM cAMP response; Potency, µM (doses to about 154 µM), for the others: at the highest dose activation, actives largely listed as activators; 360,000 tested, 0.079% active; AID 720711; note: nearly all actives have a fitted effect of over 50% in size
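EPAC2 (100 nM) mixed with Rap1B loaded with BODIPY-GDP (250 nM) plus 50 uM unlabeled GDP; compounds pinned in, 5 min RT, then read every 5 min for 30 min (ex 480, em 540 nm). Normalized to cAMP control.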
EPAC1 antag = antagonists of human EPAC1; O95398; EPAC1 GEF assay, Rap1b-BODIPY-GDP exchange fluorescence; Potency, µM (series often up to 115 µM), without a hit: at the highest dose activity change, negative = inhibition, hits mostly inhibitors; 360,000 tested, 0.14% active; AID 720709;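 note: plate controls were vehicle for no effect and positive control for full effect; nearly all actives have a fitted effect of over 50% in size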
* = called active by the depositor. Calls come from the whole dose curve; as a rule, active = well fitted curve in the direction sought with a large enough effect; inconclusive = small, poorly fitted or top-dose-only effect, or another doubt; inactive = no such curve, though single readings can be large; an effect the other way counts as inactive or inconclusive. Potency is the fitted concentration of half-maximal effect.

CN1C2CCC1/C(=C\c1ccc(F)cc1)C(=O)/C2=C/c1ccc(F)cc1 was read as EPAC1 ag 4.6%, EPAC2 antagonist 1.6%, USP1 inh -3.5%, EPAC2 ag -3.1% and EPAC1 antag 0.6%.
For CN1CCc2nc3sc(C(=O)c4ccc(F)cc4)c(N)c3cc2C1 the results were USP1 inh -24.7%.
CCCOc1cc2c(C#N)c(N3CCCC3)nc(N)c2c(N)n1 was read as EPAC1 ag -4.6%, EPAC2 antagonist 8.0%, USP1 inh 28.2µM*, EPAC2 ag 20.8% and EPAC1 antag -22.0%.
Cc1[nH][nH]c(=O)c1C(c1ccc(-c2cccc(Cl)c2)o1)c1c(C)[nH][nH]c1=O was read as EPAC1 ag 12.8%, EPAC2 antagonist inconclusive, USP1 inh 28.2µM*, EPAC2 ag 17.9% and EPAC1 antag inconclusive.
Screening Cc1ccc(NC(=O)CSc2nc3nccnc3c(=O)n2CCc2c[nH]c3ccccc23)cc1C returned USP1 inh 13.3%.
`CNS(=O)(=O)c1cn(CC(=O)Nc2ccc(F)cc2F)cc1S(=O)(=O)NC` gave USP1 inh -27.5%.
For C/C(CC(=O)Nc1ccc2ccccc2c1)=N\NC(=O)c1cnccn1 the results were EPAC1 ag 39.8µM*, EPAC2 antagonist -6.0%, USP1 inh -2.9%, EPAC2 ag -1.1% and EPAC1 antag 55.1%.
Screening CC(=O)N1C=CN(C(C)=O)C(c2cn(C)c3ccccc23)C1c1cn(C)c2ccccc12 (configuration not stated) returned EPAC1 ag 17.7%, EPAC2 antagonist 56.2µM*, USP1 inh -13.7%, EPAC2 ag 9.5% and EPAC1 antag -6.7%.
Screening CNC(=O)CSc1nnc(NC(=O)Nc2ccccc2)s1 returned USP1 inh -17.7%.
For COc1ccc(N2CCN(C(=O)c3cc(-c4cc(OC)ccc4OC)nc4ccccc34)CC2)cc1 the results were EPAC1 ag -4.4%, EPAC2 antagonist 4.5%, USP1 inh inconclusive, EPAC2 ag 7.4% and EPAC1 antag 0.7%.
COc1ccc(C(=O)Nc2ccccc2-c2nnn(CC(N)=O)n2)cc1 was read as EPAC1 ag -9.5%, EPAC2 antagonist -3.6%, USP1 inh -15.6%, EPAC2 ag -3.3% and EPAC1 antag 89.1µM*.
CCN(C(=O)c1nn(-c2ccc(OC)c(Cl)c2)c(=O)c2c1c1ccccc1n2C)c1cccc(C(F)(F)F)c1 was read as USP1 inh 0.1%.
`O=C(NCc1ccc(F)cc1)c1cc2cccc3c2n1CCS3` gave USP1 inh -24.2%.
For COc1cc2c(C#N)c(N3CCCC3)nc(N)c2c(N)n1 the results were EPAC1 ag -4.1%, EPAC2 antagonist -18.1%, USP1 inh 7.94µM*, EPAC2 ag 26.4% and EPAC1 antag inconclusive.
`COc1ccc(NS(=O)(=O)c2ccc3c(c2)[C@H]2C=CC[C@H]2[C@@H](c2ccc(C(=O)O)cc2)N3)cc1` gave EPAC1 ag 5.3%, EPAC2 antagonist -0.6%, USP1 inh inconclusive, EPAC2 ag -6.3% and EPAC1 antag inconclusive.
COc1ccccc1C1SCCN1S(C)(=O)=O (configuration not stated) was read as EPAC1 ag -2.5%, EPAC2 antagonist 0.3%, USP1 inh -12.0%, EPAC2 ag 7.94µM* and EPAC1 antag -1.6%.
